Reference: paper PMC4336329 (PLoS ONE, 2015)
Screen size: about 310,000 compounds; about 14,000 (4.5%) showed an effect of 50% or more. Effects have a minus sign here. What follows is part of a selection rich in strong results, with near analogues and random picks from the rest.

These molecules were tested against human ether-à-go-go-related gene (hERG) potassium channel (human, UniProt Q12809) (assay: primary screen, population patch clamp on CHO cells stably expressing hERG; higher = less effect of the substance).
Sequence of human ether-à-go-go-related gene (hERG) potassium channel (Q12809 whole entry, looked up): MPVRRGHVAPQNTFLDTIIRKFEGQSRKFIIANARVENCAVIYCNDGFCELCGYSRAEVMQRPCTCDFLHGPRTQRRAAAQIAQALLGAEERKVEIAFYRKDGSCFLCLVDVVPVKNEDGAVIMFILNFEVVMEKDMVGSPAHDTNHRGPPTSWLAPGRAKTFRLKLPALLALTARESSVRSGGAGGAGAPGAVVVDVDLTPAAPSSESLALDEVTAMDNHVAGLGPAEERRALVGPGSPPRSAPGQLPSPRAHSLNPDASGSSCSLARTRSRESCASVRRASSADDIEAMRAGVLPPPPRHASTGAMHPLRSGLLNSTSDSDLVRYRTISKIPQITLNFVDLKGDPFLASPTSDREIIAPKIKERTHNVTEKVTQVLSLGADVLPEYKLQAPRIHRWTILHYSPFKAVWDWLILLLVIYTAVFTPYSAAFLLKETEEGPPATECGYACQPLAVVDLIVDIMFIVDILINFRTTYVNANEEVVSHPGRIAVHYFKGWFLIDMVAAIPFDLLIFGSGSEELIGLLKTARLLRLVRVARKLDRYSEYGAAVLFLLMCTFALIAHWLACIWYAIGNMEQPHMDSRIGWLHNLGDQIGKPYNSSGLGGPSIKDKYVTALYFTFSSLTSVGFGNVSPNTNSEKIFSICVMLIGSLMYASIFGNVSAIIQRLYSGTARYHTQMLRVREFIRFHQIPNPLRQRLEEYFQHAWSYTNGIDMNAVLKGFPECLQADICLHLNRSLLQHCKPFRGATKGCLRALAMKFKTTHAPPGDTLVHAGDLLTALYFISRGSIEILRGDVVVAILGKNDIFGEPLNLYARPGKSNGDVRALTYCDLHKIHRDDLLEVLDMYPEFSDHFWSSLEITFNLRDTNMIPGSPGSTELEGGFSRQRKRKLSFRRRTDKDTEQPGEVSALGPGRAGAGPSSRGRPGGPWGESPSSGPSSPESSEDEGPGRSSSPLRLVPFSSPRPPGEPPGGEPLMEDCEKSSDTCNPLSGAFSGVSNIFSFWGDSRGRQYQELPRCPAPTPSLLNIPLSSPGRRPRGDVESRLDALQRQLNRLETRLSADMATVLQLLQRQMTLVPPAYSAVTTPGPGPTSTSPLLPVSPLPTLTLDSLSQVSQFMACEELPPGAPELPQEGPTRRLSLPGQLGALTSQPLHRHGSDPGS
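Also: peak tail current of the secondary pulse compared with the same well before compound.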

SMILES | hERG current change (%, negative = inhibition) at 10uM [%]
O=C(c1ccc(Br)cc1)N1CCN(Cc2ccccc2)CC1 | -52.2
COc1ccc(NCc2ccc([N+](=O)[O-])s2)cc1 | -13.6
Cc1cccc(C(=O)Nc2c(C(=O)N3CCN(C)CC3)cnn2-c2ccccc2)c1 | -15.9
O=C1C2C3C=CC(C3)C2C(=O)N1c1ccc(-c2nc3ccccc3c(=O)o2)cc1 (stereo not drawn) | 19.6
COc1ccc(NC(=O)COc2cccc(-n3cnnn3)c2)cc1 | -54.3
Clc1ccc(-c2nc(N3CCCCC3)nc3ccccc23)cc1 | 4.29
COc1cc(C(=O)Nc2ccccc2N2CCN(S(C)(=O)=O)CC2)cc(OC)c1OC | -29.9
N#Cc1ccc(CN2CCN(CC(=O)Nc3ccccc3C(=O)NC3CC3)CC2)cc1 | -77.9
COc1ccc(Cn2nnnc2C(c2cc3cc(C)ccc3[nH]c2=O)N2CCN(C)CC2)cc1 (stereo not drawn) | -24.4
COc1cc(/C=C2\SC(=O)NC2=O)ccc1Oc1ccc([N+](=O)[O-])cc1[N+](=O)[O-] | 20.2
CCOC(=O)c1ccc(NC(=S)NCCc2ccccc2)cc1 | 4.14
Cn1c(CCNC(=O)c2ccco2)nc2cc(NS(=O)(=O)c3ccc(Cl)cc3)ccc21 | -65.2
C#CC[N+](CC)(CC)CC#Cc1ccccc1.[Br-] | 9.22
Cc1cc(=O)oc2c3c(cc(OCC(=O)NCCCn4ccnc4)c12)OC(C)(C)CC3 | -32.1
Cc1ccccc1NC(=O)c1cccnc1 | -7.59
C=CCNc1nc(-c2c(C)nc3sccn23)cs1 | -10.1
Cc1c(NC(=O)C(C)OC(=O)c2cc(Cl)ccc2O)c(=O)n(-c2ccccc2)n1C (stereo not drawn) | 15.3
Cc1cc(C)nc(/N=C(\N)Nc2ccc(S(N)(=O)=O)cc2)n1 | 14.9
Cc1nc(NCc2ccccc2)c2cc[nH]c2n1 | 21
COc1ccc(OC)c(CNc2ccc3c(c2)CCC3)c1 | 20.4
Cc1nn(S(=O)(=O)c2cccc([N+](=O)[O-])c2)c(C)c1Br | 10.7
COc1cccc(NC(=O)CCN2CCN(c3ccccc3F)CC2)c1 | -12
O=C(COC(=O)Cc1ccsc1)NCc1ccccc1 | 19.6
CSc1ccc(C(=O)C2CCCN(CCCn3cccn3)C2)cc1 (stereo not drawn) | -76.8

SMILES | hERG current change (%, negative = inhibition) at 10uM [%]
O=C(COc1ncnc2sccc12)Nc1cccc(S(=O)(=O)N2CCOCC2)c1 | -2.77
O=C(CN1CCC(C(=O)c2ccc(F)cc2)CC1)Nc1ccc(F)cc1 | -64.7
CCOC(=O)Nc1ccc2c(c1)nc(CN1CCCCC1)n2C | -7.84
O=C(OCC(=O)N1CCCC1=O)c1nc(Cl)ccc1Cl | 5.78
COCCNc1nnnc2c1sc1nc(N3CCOCC3)c3c(c12)CC(C)(C)OC3 | -7.85
CSc1ccccc1C(=O)C1CCCN(Cc2ccncc2)C1 (stereo not drawn) | -41.7
COc1ccc(Cl)cc1NC(=O)CN1CCN(S(=O)(=O)c2ccc(F)cc2)CC1 | -43.8
O=C(/C=C/c1ccccc1)N1CCN(c2ccc([N+](=O)[O-])c(N3CCOCC3)c2)CC1 | -54.3
CCOC(=O)C1(CCOc2ccccc2)CCN(Cc2ccc(C(=O)OC)cc2)CC1 | -49.9
COc1ccc2c(C)cc(N3CCN(Cc4ccccc4)CC3)nc2c1 | -29.6
O=C(CN1CCN(Cc2ccccc2Cl)CC1)N/N=C/C=C/c1ccco1 | -68.5
Cc1cc(N=Nc2ccc(Cl)cc2)cc(CN2CCOCC2)c1O | 11.6
CCOc1ccc(C(C)=O)cc1CN1C(=O)NC2(CCCCCC2)C1=O | 3.83
Cc1n[nH]c(=S)n1/N=C/c1ccc(OCc2ccc(Cl)cc2Cl)cc1 | 11.1
Cc1onc(-c2ccccc2Cl)c1C(=O)N1CCN(C(=O)c2ccco2)CC1 | -16
CN1C(=O)N(C)C(=O)C2(Cc3cc([N+](=O)[O-])ccc3N(C)C2c2ccccc2)C1=O (stereo not drawn) | -17.6
CCCCOc1ccc(C(=O)C(CN2CCOCC2)c2ccccc2)cc1 (stereo not drawn) | -1.42
Cc1ccc(OCC(=O)NCCO)c(Br)c1 | 14.3
O=C(CCc1nnc2n(CCc3ccccc3)c(=O)c3ccccc3n12)NCCCN1CCCCC1 | -77.6
O=C(NCc1ccc(Cl)cc1)c1cccc2c1C(=O)N(CC1CCCO1)C2 (stereo not drawn) | -70.8
CC(=O)N1c2ccc([N+](=O)[O-])cc2NC(=O)CC1C (stereo not drawn) | 22.2
Cc1cccc(NC(=O)CN(c2ccc(C(C)C)cc2)S(=O)(=O)c2c(C)nn(C)c2C)n1 | -12.2
CN(CCOc1ccc(Cl)cc1)C(=O)Cc1ccc(S(=O)(=O)N2CCOCC2)s1 | -73.1
CCN(CC)S(=O)(=O)c1ccc(NC(=O)c2cc(C(=O)OC)cc([N+](=O)[O-])c2)cc1 | 10.3

SMILES | hERG current change (%, negative = inhibition) at 10uM [%]
Cc1ccc(-c2nn(C)c(=O)c3ccccc23)cc1CNC(=O)c1ccco1 | -36.7
CCOc1ccc(-n2nnc3c(=O)n(CC(=O)N4CCCc5ccccc54)cnc32)cc1 | -4.52
O=C(CN1CCCC1)N1CCCc2ccccc21.O=C(O)C(=O)O | 13.8
COc1ccc(-n2cnc3cc(NS(=O)(=O)c4ccccc4)ccc32)cc1 | 7.83
COc1ccc(C(NC(=O)CN2CCCCCC2)c2ccc(OC)cc2)cc1 | -65.9
CC(C)CC(C(=O)NCc1ccccn1)N1C(=O)c2ccccc2C1=O (stereo not drawn) | -1.75
Cc1nc2ccccn2c1C(=O)CSc1ccc(Cl)cc1Cl | -4.24
CCOC(=O)c1c(Nc2ccccc2N)cc(C)nc1C | -13.9
CCOC(=O)c1oc2ccccc2c1CN1CCN(C(=O)c2ccccc2)CC1 | -41.7
COc1cccc(NC(=O)CN(C)C(=O)Cc2c(C)nc3ccccc3c2C)c1 | -62.8
CCn1cc(CN2CCN(Cc3ccc(OC)c(C)c3C)C(CCO)C2)c(C)n1 (stereo not drawn) | -23.1
Cc1ccc(C(=O)NCCc2ccc(S(N)(=O)=O)cc2)o1 | 16.1
Cc1nn(C2CCS(=O)(=O)C2)c(Cl)c1/C=C/C(=O)OCC(=O)Nc1ccc2c(c1)OCO2 (stereo not drawn) | 7.01
NC(=O)C1CCCN(C(=O)c2ccc3nc(Cc4cccc(Cl)c4)oc3c2)C1 (stereo not drawn) | -11.5
Cn1cccc1-c1nc2ccc(NC(=O)c3ccccc3)cc2[nH]1 | -39.3
COc1ccccc1N1CCN(CCN(C(=O)c2ccc(F)cc2)c2ccccn2)CC1.Cl | -78.8
c1ccc(C[C@H]2CN=C(Nc3ccccc3)N2CC2CCC2)cc1 | -63
Cc1nn(CC(=O)NCc2ccccn2)c(C)c1[N+](=O)[O-] | -10.9
COc1ccc(CC(=O)Nc2nc3ccc(F)cc3s2)cc1S(=O)(=O)N1CCOCC1 | -19.4
CS(=O)(=O)N(Cc1ccccc1)c1ccc(C(=O)NCCSCc2ccco2)cc1 | -18
Cc1cccc(OCCCn2c(CO)nc3ccccc32)c1 | -32.3
O=C(COC(=O)c1ccc(F)c(S(=O)(=O)N2CCOCC2)c1)c1ccc(Cl)cc1 | -31.1
CCOC(=O)c1nc(C)sc1-c1ccnn1S(=O)(=O)c1ccccc1C(F)(F)F | -25.1
C/C(=N\NC(=O)c1ccco1)c1cc(Cl)sc1Cl | -6.11

SMILES | hERG current change (%, negative = inhibition) at 10uM [%]
COc1ccc(-n2nc(C(=O)NCC(=O)N3CCN(c4ccccn4)CC3)c3ccccc3c2=O)cc1 | -34.3
O=P(c1ccccc1)(c1ccccc1)c1nc(-c2ccccc2)oc1N1CCOCC1 | -20.5
Cc1cc(C(=O)COC(=O)C2=NNC(=O)CC2)c(C)n1-c1ccc(OC(F)F)cc1 | -48.4
Cc1ccccc1NC(=O)COc1coc(CN2CCN(Cc3ccccc3)CC2)cc1=O | -53.3
Cc1nc2ccccc2c(=O)n1CCCn1ccnc1 | -17
CCOC(=O)CSc1cc(C(F)(F)F)nc(-c2ccccn2)n1 | -31.5
CC(C)(CO)NCc1cc(Br)ccc1OCc1ccccc1.Cl | -35.5
COCCCN(C(=S)Nc1cccc(Cl)c1)C(C)c1ccncc1 (stereo not drawn) | -17.3
CCOC(=O)c1c(C)sc(Sc2ccc(Cl)cc2[N+](=O)[O-])c1OC | 11.3
CCCn1c(=O)c(C(=O)NCc2ccccc2)c(O)c2ccccc21 | 7.64
CCN(CCn1cccn1)C(=O)CCc1nnc(-c2ccc3c(c2)OCO3)o1 | -5.68
COc1ccc(OC(C)C(=O)Nc2cccc([N+](=O)[O-])c2)cc1 (stereo not drawn) | -58.8
Cc1cc(C)c2[nH]c(C(=O)N3CCC(n4nccc4NC(=O)C4CC4)CC3)c(C)c2c1 | -44.6
O=C(CSc1ccc2nnc(-c3ccccn3)n2n1)Nc1ccccc1 | -23.4
O=[N+]([O-])c1ccc(C(O)CN2CCN(Cc3ccccc3)CC2)cc1 (stereo not drawn) | -73.4
CN(C1CCCCC1)S(=O)(=O)c1ccc2c(c1)c(=O)c(C(=O)NCCCN1CCCC1)cn2C | -25.6
COc1ccc(-n2c(COc3ccc(C)cc3)nnc2SCc2ccc(C#N)cc2)cc1 | -29.6
CCCCNC(=O)COC(=O)c1ccc(F)cc1Cl | -10.8
COc1cc(CNCCO)cc(Br)c1OCc1ccccc1Cl.Cl | -3.45
COCCCNC(=O)CCNS(=O)(=O)c1ccc(C)cc1 | -1.45
CNCc1ccccc1Sc1ccc(OC)cc1.Cl | -30.4
